Among all 410,000 compounds or so, about 7,200 (1.8%) were called active. A call without a number means that no potency is given here. Inconclusive results (about 7%) are left out. Calls follow the shape of the dose curve; as a rule, active = well fitted activation curve with a large enough effect; inconclusive = small, poorly fitted or top-dose-only effect, or another doubt; inactive = no such curve, though single readings can be large or run the other way. The full list was thinned out, with actives kept by preference.
Potency is read from the fitted curve at half-maximal effect.

This assay can be described thus: qHTS of TDP-43 Inhibitors. Also: nearly all actives have a fitted effect of over 50% in size. The conditions noted are these: TDP-43 expressing yeast growth rescue, BacTiter-Glo, 24 h; series mostly up to 46.1 µM. The method, boiled down:
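Readout is BacTiter-Glo luminescence of cell growth, so inhibitors register as activators. TDP-43-expressing yeast at OD600=0.02 in galactose medium, after raffinose pregrowth to mid-log, were incubated with compound for 24 hr at 30 deg C.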
(In general: qHTS replaces the single test concentration by a dilution series.)
In the case of `O=C(CSc1oc(-c2ccc(F)cc2)nc1S(=O)(=O)c1ccc(Br)cc1)NC1CCCCC1`, the Potency result is “inactive”. Consider `Cc1ccc(Cn2c(C)c3cnn(CC(=O)NCc4ccccc4)c(=O)c3c2C)cc1`, for which the Potency result was “inactive”. For the compound `COc1ccc2oc(-c3ccc(C)c(NC(=O)c4sc5ccccc5c4Cl)c3)nc2c1`, the Potency result was “inactive”. For the compound `CCC(C(=O)Nc1cccc(Cl)c1C)n1nc(-c2ccc(C)cc2)ccc1=O` (centres undefined), the Potency entry is “inactive”.

Take `CCCCc1ccc(NC(=O)NCc2cccnc2)cc1`: the Potency entry was “inactive”. With `O=C(Cc1ccc(Cl)cc1)Nc1ccc2nn(-c3ccc(Cl)cc3)nc2c1`, the Potency result is “inactive”.

For the compound `CCN(CCCNC(=O)c1cc2c(=O)n(CC)c3ccccc3c2s1)Cc1ccccc1`, the Potency entry was “inactive”. For the compound `COCCNC(=O)c1ccc(S(=O)(=O)c2ccc(Cl)cc2)c(NC(C)=O)c1`, the Potency result is “inactive”. Consider `CCC(=O)Nc1ccc(C)cc1-c1nc2ccccc2n(Cc2ccccc2)c1=O`, for which the Potency result is “inactive”.

For `CCc1ccc(NC(=O)c2cc(S(=O)(=O)NC3CCCCCC3)ccc2F)cc1`, the Potency entry was “inactive”. As to `COc1ccccc1N1CCN(c2ncnc3onc(-c4ccc(F)cc4)c23)CC1`, the Potency is 15.8 µM (active). Same read-out and setting: with `CCOc1ccc(N(CC)S(=O)(=O)N2CCCC(C(=O)NCc3ccc(Cl)cc3)C2)cc1` (centres undefined) the entry was “inactive”; with `O=C(Cn1c(=O)n(Cc2ccccc2)c(=O)c2sc3ccccc3c21)Nc1ccccc1F`, “inactive”.

For the compound `CCc1cc2c(SCC(=O)Nc3ncc(Cl)c(C)c3Cl)ncnc2s1`, the Potency result is “inactive”. For `Cc1ccc(-c2ccc(CN3C(C)C(=O)N(Cc4cn(CCC5OCCCO5)nn4)CCS3(=O)=O)cc2)cc1` (centres undefined), the Potency result was “inactive”. On the same count and under the same terms, with `CCOC(=O)Cc1csc(SCc2cc(=O)oc3cc(O)ccc23)n1` the entry was “inactive”; with `CCOC(=O)C1CCCN(C(=O)Cn2ncc3c(C)n(Cc4ccc(F)cc4)c(C)c3c2=O)C1` (centres undefined), “inactive”; with `COc1cc(NC(=O)c2cc(-c3ccc(F)cc3OC(C)C)n[nH]2)cc(OC)c1OC`, 28.2 µM (active). Same read-out and setting: under `CCC1=Nc2cc(C(=O)NCCCOC(C)C)ccc2Sc2ccc(C)cc21` stands “inactive”; under `CCCN1C(=O)C(O)(CC(=O)c2ccc(CC)cc2)c2cc(Br)ccc21` (centres undefined), 25.1 µM (active).

Regarding `CCOC(=O)N1CCN(c2cc(C)c([N+](=O)[O-])cc2F)CC1`, the Potency result is “inactive”. For the compound `CC(=O)c1ccc(NC(=O)c2nc3nc(C)cc(C(F)F)n3n2)cc1`, the Potency entry was “inactive”. Regarding `COc1ccc(OCC(=O)Nc2cc(C)c(Cl)cc2OC)c([N+](=O)[O-])c1`, the Potency result is “inactive”. Still for that read-out and setting: under `CCOc1ccccc1NC(=O)Cn1c2ncccc2c(=O)n1-c1ccc(C)c(C)c1` stands “inactive”. Turning to `Cc1ccc(CCNC(=O)c2ccc3c(c2)nc2n3CCC(C)C2)cc1` (centres undefined), the Potency result was “inactive”.

As to `Cc1cc(=O)c2cc(C(=O)Nc3cccc(C)c3C)ccc2[nH]1`, the growth rescue (activation) was 0% [at 9.22 µM] (inactive).

Take `Cc1ccc(N(CC(=O)NCc2ccc(Cl)cc2)S(=O)(=O)N(C)C)cc1`: the Potency entry is “inactive”. On to `COC(=O)c1ccc2nc(C3CCCCC3)c(Cc3cccc(F)c3)n2c1`, for which the Potency entry is “inactive”. The same measure, in the same setting: with `O=C(CNC(=O)Cc1ccccc1)NCC(=O)OCC(=O)c1ccccc1Cl` the entry was “inactive”; with `COc1ccc(-c2cn3c(C)c(C(=O)Nc4cc(C)cc(C)c4)sc3n2)cc1`, “inactive”; with `O=C(CSc1n[nH]c(-c2ccccc2)n1)N1CCCCC1`, “inactive”. On to `CCOC(=O)c1cc2occc2n1CC(=O)NC1CCC(C)CC1` (centres undefined), for which the Potency entry is “inactive”. Still for that read-out and setting: under `CCc1ccccc1NC(=O)N1CCN(C(=O)c2nsc3ccccc23)CC1` stands “inactive”; under `COC(=O)c1cc(NC(=O)CCS(=O)(=O)c2cc(Br)cc3c2N(C(=O)C2CC2)CC3)cc(C(=O)OC)c1`, “inactive”.

Turning to `O=C(Nc1ccc2nc(SCCOc3ccccc3)sc2c1)c1ccco1`, the Potency entry is “inactive”. In the case of `CN(C(=O)CSc1nnc(NC(=O)Nc2ccccc2)s1)c1ccccc1`, the Potency entry was “inactive”. Consider `COc1ccc(NC(=O)N2CCCC(c3nc(-c4ccc(F)cc4)no3)C2)cc1` (centres undefined), for which the Potency result is “inactive”. As to `Cc1ccc(NC(=O)CN2C(=O)CC(C)Sc3ccccc32)c(C)c1` (centres undefined), the Potency was 17.8 µM (active). Regarding `COc1ccc(NC(C)=O)cc1NC(=O)CN1CCN(c2ccc(F)cc2)CC1`, the Potency result was “inactive”.

On to `Cc1cccc(-c2nc(SCc3ccc(Br)cc3)n3[nH]c(=O)cc3n2)c1`, for which the Potency entry is “inactive”. For the compound `COC(=O)c1sc(N)c(C(=O)OC)c1COC(=O)CNS(=O)(=O)c1ccc(C)cc1`, the Potency result is “inactive”.

For the compound `Cc1cc(-c2ccccc2)n2nc(-c3ccccc3)cc2n1`, the Potency entry is “inactive”. As to `CC(C)OP(=O)(OC(C)C)C(Nc1ccccc1)c1cccc([N+](=O)[O-])c1` (centres undefined), the Potency result is “inactive”.

Take `COc1cc(NS(=O)(=O)c2ccc3ccccc3c2)c2ncccc2c1`: the Potency was 12.6 µM (active). Turning to `CCc1ccc(C2C(C(=O)Nc3ccccc3)=C(C)Nc3c(C(=O)Nc4ccc(C)cc4)cnn32)cc1` (centres undefined), the Potency result was “inactive”.

As for `Cc1oc2ncnc(N3CCOCC3)c2c1C(=O)NCCc1ccccc1`, the Potency result is “inactive”. As to `CCOc1c(Br)cc(/C=C2\C(=O)N(CCC#N)N=C2C)cc1OC`, the Potency result is “inactive”. On the same count and under the same terms, with `CCc1cccc(C)c1NS(=O)(=O)c1ccc(-c2cc(C)no2)s1` the entry was “inactive”; with `Cc1ccc(C(=O)N2c3ncnn3C3(CCCCC3)[C@@H]3CCCC[C@@H]32)cc1`, 22.4 µM (active); with `CCC1CCCCN1Cc1c(O)ccc2c(=O)c(Oc3ccccc3Cl)c(C(F)(F)F)oc12` (centres undefined), “inactive”. The same measure, in the same setting: under `COc1ccccc1C1=CC(=O)C[C@H](c2ccc(F)cc2)C1` stands 15.8 µM (active); under `CCC(=O)N1CCc2cc(Br)cc(S(=O)(=O)CCC(=O)NCc3ccccc3OC)c21`, “inactive”; under `O=C(c1ccccc1)c1ccc2nc(N3CCCCC3)c3nncn3c2c1`, 20 µM (active). In the case of `COc1cccc(CNC(=O)c2ccc3c(c2)sc2nc(-c4cccc(OC)c4)cn23)c1`, the Potency entry was “inactive”.

Consider `CCCN1CCN(CCCNC(=O)c2cnn(-c3ccc(C)cc3)c2-n2cccc2)CC1`, for which the Potency entry is “inactive”. `COc1ccc2c(c1)c(N1CCCC1=O)c(C(=O)Nc1ccccc1C(F)(F)F)n2C`: the Potency result was “inactive”.

As for `CCc1ccc(CN(Cc2ccco2)C(=O)COc2ccc(Cl)c(C)c2)cc1`, the Potency entry is “inactive”.

`Cc1ccc(C(=O)OCc2nc(N)nc(Nc3ccccc3C)n2)cc1`: the Potency is 12.6 µM (active). With `COc1cc(OC)c(NC(=O)N2CC3CCCN3c3ccccc32)cc1Cl` (centres undefined), the Potency entry was “inactive”. Take `Cc1ccccc1C(=O)O`: the Potency result is “inactive”. As to `CS(=O)(=O)N(CC(=O)Nc1ccc(Cl)c(Cl)c1)C1CCCCC1`, the Potency is 15.8 µM (active).

Consider `Cc1nc2nc(SCC(=O)N(Cc3ccccc3)C(C)C)nn2c(C)c1Cc1ccccc1Cl`, for which the Potency entry was “inactive”. For `COCCNc1ncnc2c1c(-c1ccccc1)cn2-c1ccc(C)c(Cl)c1`, the Potency is 12.6 µM (active). With `CCOC(=O)c1ccc(CSc2nnc3cc(C)c4ccccc4n23)cc1`, the Potency is 22.4 µM (active). With `CN(C)NC(=O)c1csnc1-c1c(Cl)cccc1Cl`, the Potency entry was “inactive”. As for `Cc1c(NC(=O)CCC2CCCCC2)cc(C(=O)N2CCOCC2)cc1[N+](=O)[O-]`, the Potency result was “inactive”. As to `CCOc1ccc(C2=CC(c3ccccc3)n3ncnc3N2)cc1` (centres undefined), the Potency was 17.8 µM (active). Same read-out and setting: under `CCOc1cccc(NC(=O)c2ccc(F)c(S(=O)(=O)N(CC)c3cccc(C)c3)c2)c1` stands “inactive”; under `Cc1ccc(Cn2c(=O)n(-c3ccc(C)cc3)c(=O)c3c2c2cc(C)ccc2n3C)cc1`, “inactive”. As for `Nc1c(Cl)cc(-c2csc(N3CCCC3c3nc4cc(Cl)c(Cl)cc4n3CCOCCO)n2)cc1Cl` (centres undefined), the Potency entry is “inactive”.

As for `O=C(O)c1[nH]c2ccccc2c1C(c1cccc(O)c1)c1c(C(=O)O)[nH]c2ccccc12`, the Potency result is “inactive”. Consider `Cc1ccc(Nc2c(-c3ccc(C)s3)nc3ccccn23)cc1`, for which the Potency result was “inactive”. With `COc1ccccc1N1CCN(C2C(=O)c3ccccc3N2C(C)=O)CC1` (centres undefined), the Potency entry was “inactive”. On the same count and under the same terms, under `CCc1nn(CCCC(=O)NCc2ccccc2OC)c(=O)c2cc3occc3n12` stands “inactive”; under `Cc1cc(Br)cn2c(Cc3ccccc3C(F)(F)F)c(C3CCCCC3)nc12`, “inactive”.

With `CCCc1cc(-c2n[nH]c(=S)n2CC)c2ccccc2n1`, the Potency entry was “inactive”.

Consider `Cn1nc(-c2ccc(Cl)cc2)c2cc(C(=O)NCc3ccco3)sc21`, for which the Potency result is “inactive”. Regarding `Cc1ccc(-n2c(=O)c3cccnc3n2CC(=O)Nc2ccccc2C(F)(F)F)cc1C`, the Potency result is “inactive”. As to `O=C(Cc1ccc(Cl)cc1)NCC(c1cccs1)S(=O)(=O)c1ccc(Cl)cc1` (centres undefined), the growth rescue (activation) was 0.548% [at 9.22 µM] (inactive).

`O=C(Nc1ccccc1C(=O)O)c1ccc(N2C(=O)C3CC=CCC3C2=O)cc1` (centres undefined): the Potency result was “inactive”.

As to `COc1ccc(-c2nnc(SCC(=O)Nc3ccc(C(C)C)cc3)nc2-c2ccc(OC)c(OC)c2)cc1OC`, the Potency entry is “inactive”. In the case of `Cc1ccc(C)c(Cn2c(C)c(CNCc3ccc(F)cc3)c(C(=O)O)c2C)c1`, the Potency result was “inactive”. On to `CCCn1c2ccccc2c2cnn(CC(=O)N(C)c3ccccc3CC)c(=O)c21`, for which the Potency was 28.2 µM (active).

As to `CCC(=O)N1CCc2cc(S(=O)(=O)NC(Cc3ccccc3)C(=O)NCc3ccccc3)ccc21` (centres undefined), the Potency result was “inactive”. Same read-out and setting: under `COc1ccc(Cn2cc(CN3CCS(=O)(=O)N(Cc4ccc(-c5cccc(Cl)c5)cc4)C(C)C3=O)nn2)cc1` (centres undefined) stands “inactive”; under `CN(C)c1ccc(-c2nnc(-c3cccnc3)o2)cc1`, 10 µM (active).

With `CC(=O)c1ccc(NC(=O)CSc2nnc(NC(=O)Nc3ccccc3)s2)cc1`, the Potency result was “inactive”. Still for that read-out and setting: under `O=C(COC(=O)/C=C/c1cccc(Cl)c1)NCc1cccs1` stands 20 µM (active); under `COc1ccc(-c2nc(CN3CCC(C(=O)NCCN(CC(C)C)CC(C)C)CC3)c(C)o2)cc1OC`, “inactive”. `CN(O)C(=S)c1ccccc1`: the Potency is 3.55 µM (active). Turning to `COc1cccc(CNC(=O)c2ccc3c(c2)N(Cc2ccc(C(F)(F)F)cc2)C(=O)c2ccccc2S3)c1OC`, the Potency result is “inactive”. Same read-out and setting: under `Cc1ccc(N(CC(=O)NCC(C)c2ccccc2)S(=O)(=O)N(C)C)cc1` (centres undefined) stands “inactive”. As for `COc1ccc(CNC(=O)COCc2cc(-c3cccs3)on2)cc1OC`, the Potency result was “inactive”.

On to `CCc1noc(C)c1C(=O)Nc1nc(-c2ccccc2)cs1`, for which the Potency is 11.2 µM (active). For `Cc1cc2c(cc3c(SCc4nc(-c5ccccc5)oc4C)nnc(C)n32)o1`, the Potency is 17.8 µM (active). As to `Cc1ccc(Sc2ccc(NC(=O)c3ccc(F)cc3)cc2C#N)cc1`, the Potency entry was “inactive”. With `COc1ccccc1NC(=O)c1sc2nc(C)c(C(=O)Nc3ccc(Cl)cc3)c(-c3ccc(Br)cc3)c2c1N`, the Potency result is “inactive”. As to `Cc1onc(-c2ccccc2)c1C(=O)N1CCN(S(=O)(=O)c2ccccc2C(F)(F)F)CC1`, the Potency was 15.8 µM (active). On the same count and under the same terms, with `COc1ccc(C)cc1S(=O)(=O)NCCc1ccccc1` the entry was “inactive”.

The record behind these values is PubChem BioAssay AID652104 (National Center for Advancing Translational Sciences (NCATS), 2013).
